An excerpt weighted towards active compounds, which were near 18% of everything screened.
CtBP-E1A inh = blocks the CtBP interaction with E1A; AlphaScreen GST-E1A/His-CtBP binding, 1536-well; stronger effect = lower value; activity change, % (no concentration beside the values); hit rate 0.49% among 340,000; AID 651724; in the data active = activity change below about -65%; inconclusive = mostly about -30% to -63%
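GST-E1A and His-tagged CtBP (125 nM each as 5X stock) were preincubated with pin-transferred compound for 2 h at 37 °C in the dark, then glutathione donor and nickel acceptor beads were added for 1 h before AlphaScreen reading.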
IL-1B inflam inh = inflammasome signaling inhibition, IL-1 beta readout | THP-1 LPS/ATP IL-1B secretion, AlphaLISA, 16 h; stronger effect = lower value | activity change, % at 57.5 µM | hit rate 4.7% among 360,000 | AID 743279; in the data active = activity change below about -50%; inconclusive = mostly about -30% to -49%
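Secreted IL-1B measured by AlphaLISA bead assay after 16 h compound exposure of THP-1 cells; compounds (final up to 57.5 uM) added 1 h before LPS (250 ng/mL) and ATP (1.25 mM) stimulation; lower signal means less secretion.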
Six1-Eya2 inh = Six1/Eya2 interaction inhibition | activity change, % (concentration not given with the values) | hit rate 0.56% among 360,000 | AlphaScreen GST-Six1/His-Eya2 binding, biochemical; stronger effect = lower value | AID 651725 | Q15475+O00167; in the data active = activity change below about -65%; inconclusive = mostly about -30% to -63%
Target sequence (O00167 whole entry, looked up): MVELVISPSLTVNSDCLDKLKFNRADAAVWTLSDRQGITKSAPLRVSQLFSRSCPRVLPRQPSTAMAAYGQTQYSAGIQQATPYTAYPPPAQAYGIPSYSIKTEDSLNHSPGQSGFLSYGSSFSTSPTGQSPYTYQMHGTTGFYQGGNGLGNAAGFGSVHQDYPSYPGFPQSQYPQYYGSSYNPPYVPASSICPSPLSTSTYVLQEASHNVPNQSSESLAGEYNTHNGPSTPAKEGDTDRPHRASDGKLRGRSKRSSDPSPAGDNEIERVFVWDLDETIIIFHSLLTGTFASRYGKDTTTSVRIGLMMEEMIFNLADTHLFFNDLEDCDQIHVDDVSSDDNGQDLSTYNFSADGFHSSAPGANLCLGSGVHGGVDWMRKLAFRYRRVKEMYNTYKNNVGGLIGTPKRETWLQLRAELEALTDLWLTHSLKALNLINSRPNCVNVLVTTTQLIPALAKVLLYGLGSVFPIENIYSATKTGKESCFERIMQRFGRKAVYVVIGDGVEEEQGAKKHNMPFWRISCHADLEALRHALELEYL
Target sequence (Q15475 whole entry, looked up): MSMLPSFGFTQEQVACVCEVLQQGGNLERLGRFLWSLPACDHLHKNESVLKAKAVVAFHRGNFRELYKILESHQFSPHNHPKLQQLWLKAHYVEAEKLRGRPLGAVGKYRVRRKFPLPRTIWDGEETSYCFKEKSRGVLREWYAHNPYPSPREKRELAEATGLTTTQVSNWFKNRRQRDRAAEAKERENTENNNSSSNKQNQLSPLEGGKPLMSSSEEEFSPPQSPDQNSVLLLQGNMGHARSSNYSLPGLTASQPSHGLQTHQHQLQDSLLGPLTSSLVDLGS
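GST-Six1 + His-Eya2 (5X stock: 250/500 nM); Tris pH 8.0, 300 mM NaCl, 0.05% BSA, 0.02% Tween 20; GSH donor/Ni acceptor beads; 1 h 37 °C dark; AlphaScreen readout.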
TDP1 cell CPT = DT40-hTDP1 cell growth loss with CPT; chicken DT40 Tdp1-/-;hTDP1 cells + 20 nM CPT, ATP luminescence, 48 h; Potency, µM (titrated, usually from 46.2 µM), inactives show top-dose activity change, negative = growth inhibition, most hits filed as inhibitors; hit rate 12% among 420,000; also: potency is read from the fitted curve at half-maximal effect; nearly all actives have a fitted effect of over 55% in size
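Cell growth measured by CellTiter-Glo luminescence after a minimum 48 h, 37 C compound exposure with 20 nM CPT in Tdp1-knockout DT40 cells stably expressing hTDP1, seeded 400/well; qHTS titration format.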
TDP1 block = blocks human tyrosyl-DNA phosphodiesterase 1 | recombinant TDP1, AlphaScreen DNA substrate cleavage | Potency, µM (top dose mostly 130 µM), for the others: top-dose activity change, negative = inhibition, usual class: inhibitors | hit rate 0.28% among 350,000 | AID 485290; also: potency is read from the fitted curve at half-maximal effect; nearly all actives have a fitted effect of over 40% in size
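Recombinant human Tdp1 (E. coli-expressed, 1 nM final) preincubated with compounds 15 min at room temperature, then 5'-biotin/3'-phosphotyrosine-FITC DNA substrate (15 nM final) added for 5 min. AlphaScreen beads (10 ug/ml final) added 10 min; cleavage lowers signal.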
TDP1 cell noCPT = qHTS for Inhibitors of human tyrosyl-DNA phosphodiesterase 1 (TDP1): qHTS in cells in absence of CPT; DT40 Tdp1-/- hTDP1 cells, no CPT, ATP luminescence, 48 h; Potency, µM (series often up to 46.2 µM), for the others: top-dose activity change, negative = growth inhibition, hits mostly inhibitors; hit rate 15% among 420,000; AID 686978, 2013; also: potency is read from the fitted curve at half-maximal effect; nearly all actives have a fitted effect of over 55% in size
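Readout: luminescence from CellTiter-Glo after 30 min in the dark at RT. Cells: DT40 Tdp1-/- with stable hTDP1, 400/well. Exposure: compounds alone, ≥48 hr, 37 °C.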
Starred values were filed as active, the others as inactive; ! = not confirmed by another sample; [ ] = another dose, or the depositor's remark. Unless noted, calls follow the shape of the dose curve; as a rule, active = well fitted curve in the direction sought with a large enough effect; inconclusive = small, poorly fitted or top-dose-only effect, or another doubt; inactive = no such curve, though single readings can be large; an effect the other way counts as inactive or inconclusive. % is scaled to controls: 0 for no effect and ±100 for the full control effect.

For O=C(COc1cc(F)ccc1[N+](=O)[O-])Nc1ccc(N2CCCCC2)cc1 the results were CtBP-E1A inh -28, IL-1B inflam inh -67*, Six1-Eya2 inh inconclusive, TDP1 cell CPT inconclusive and TDP1 cell noCPT inconclusive.
`CC(C)c1ccc(/C=C2\SC(=S)N(CCC(=O)NCCCn3ccnc3)C2=O)cc1` gave CtBP-E1A inh -24, IL-1B inflam inh -11, Six1-Eya2 inh -24, TDP1 cell CPT inconclusive, TDP1 block -12% and TDP1 cell noCPT inconclusive.
`COC(=O)c1ccc(Sc2nnnn2-c2ccccc2)c([N+](=O)[O-])c1` gave CtBP-E1A inh -4, IL-1B inflam inh -10, Six1-Eya2 inh -4, TDP1 cell CPT 16µM*, TDP1 block 9% and TDP1 cell noCPT 23µM*.
For Cc1ccc(C)c(-c2ccc(=O)n(Cc3ccc(F)cc3Cl)n2)c1 the results were CtBP-E1A inh 4, IL-1B inflam inh -75*, Six1-Eya2 inh 5, TDP1 cell CPT 18µM*!, TDP1 block -7% and TDP1 cell noCPT inconclusive.
`O=C(c1ccco1)N1CCN(C(=O)c2ccc(-c3ccc([N+](=O)[O-])cc3)o2)CC1` gave CtBP-E1A inh 5, IL-1B inflam inh -3, Six1-Eya2 inh -15, TDP1 cell CPT 23µM*, TDP1 block 35µM* and TDP1 cell noCPT inconclusive.
O=C(OCc1nnc(-c2ccccc2)o1)c1cccc(S(=O)(=O)N2CCOCC2)c1 was read as CtBP-E1A inh 1, IL-1B inflam inh -18, Six1-Eya2 inh -6, TDP1 cell CPT 0%, TDP1 block -4% and TDP1 cell noCPT -14%.
CC(C(=O)c1ccc(-c2ccccc2)cc1)[n+]1cccc(NC(=O)c2ccccc2)c1 (stereo not drawn) was read as CtBP-E1A inh -9, IL-1B inflam inh inconclusive, Six1-Eya2 inh -7, TDP1 cell CPT 18µM*, TDP1 block 10% and TDP1 cell noCPT 15µM*.
Screening COc1ccc(NC(=O)CSc2nc3c(c(=O)n2-c2ccccc2OC)SCC3)cc1 returned CtBP-E1A inh 4, IL-1B inflam inh -1, Six1-Eya2 inh -1, TDP1 cell CPT 8%, TDP1 block 4% and TDP1 cell noCPT inconclusive.
`COc1ccc(NC(=O)C2CCCN(S(=O)(=O)c3ccc4[nH]c(=O)ccc4c3)C2)cc1OC` (stereo not drawn) gave CtBP-E1A inh 1, IL-1B inflam inh -3, Six1-Eya2 inh 0, TDP1 cell CPT -10%, TDP1 block 2% and TDP1 cell noCPT -1%.
For CCC(C)[C@H]1CNCCN1CCC12CC3CC(CC(C3)C1)C2 (stereo partly drawn) the results were CtBP-E1A inh -14, IL-1B inflam inh -62*, Six1-Eya2 inh -18, TDP1 cell CPT 26µM*, TDP1 block -1% and TDP1 cell noCPT 12µM*.
`Cc1ccc(O)c(-c2n[nH]c3c2C(c2ccccc2F)N(Cc2ccco2)C3=O)c1` (stereo not drawn) gave TDP1 cell CPT inconclusive, TDP1 block 10% and TDP1 cell noCPT 21µM*.
`CCc1ccc(Nc2ncnc3c2cnn3-c2cc(Cl)ccc2C)cc1` gave TDP1 cell CPT inconclusive, TDP1 block 3% and TDP1 cell noCPT -81%.
For CC(C)n1nnnc1C1c2ccccc2C(=O)N1Cc1ccco1 (stereo not drawn) the results were CtBP-E1A inh 0, IL-1B inflam inh 0, Six1-Eya2 inh 22, TDP1 cell CPT 0% and TDP1 cell noCPT -21%.
`CCc1ccccc1N(C(C)=O)c1nc(CN=C=S)cs1` gave CtBP-E1A inh -3, IL-1B inflam inh 2, Six1-Eya2 inh -24, TDP1 cell CPT 23µM*, TDP1 block -3% and TDP1 cell noCPT inconclusive.
`CC(C)CC1C(=O)N(Cc2cn(CC3CCCCC3)nn2)CCS(=O)(=O)N1Cc1ccc(-c2cccc(C#N)c2)cc1` (stereo not drawn) gave CtBP-E1A inh -29, IL-1B inflam inh -11, Six1-Eya2 inh -3, TDP1 cell CPT 21µM* and TDP1 cell noCPT inconclusive.
COc1ccc(CN2C(=O)c3cccnc3C2Nc2ccc(OC)c(Cl)c2)cc1 (stereo not drawn) was read as CtBP-E1A inh -9, IL-1B inflam inh 13, Six1-Eya2 inh -2, TDP1 cell CPT -18%, TDP1 block 2% and TDP1 cell noCPT -23%.
For Cc1n[nH]c(C)c1S(=O)(=O)N1CCCC(C(=O)NCc2cccs2)C1 (stereo not drawn) the results were CtBP-E1A inh 4, IL-1B inflam inh -3, Six1-Eya2 inh 2, TDP1 cell CPT -24%, TDP1 block 1% and TDP1 cell noCPT 4%.
Screening COc1cc(/C=C/c2cc(C(=O)O)c3ccccc3n2)cc(OC)c1O returned CtBP-E1A inh -3, IL-1B inflam inh -4, Six1-Eya2 inh -5, TDP1 cell CPT -7%, TDP1 block inconclusive and TDP1 cell noCPT inconclusive.
`O=C(NNC(=O)c1ccc2ccccc2c1O)c1ccccc1Cl` gave CtBP-E1A inh -13, IL-1B inflam inh 7, Six1-Eya2 inh -10, TDP1 cell CPT inconclusive, TDP1 block 5% and TDP1 cell noCPT 13µM*.
Cc1nn(-c2ccc(F)cc2)c(Cl)c1C(=O)N(C)CC(=O)Nc1cccc(F)c1 was read as CtBP-E1A inh -5, IL-1B inflam inh -52*, Six1-Eya2 inh 10, TDP1 cell CPT inconclusive, TDP1 block -11% and TDP1 cell noCPT 15µM*.
For COc1cccc(NC(=O)CN(C)C(=O)CC2Sc3ccccc3NC2=O)c1 (stereo not drawn) the results were CtBP-E1A inh -2, IL-1B inflam inh 4, Six1-Eya2 inh 4, TDP1 cell CPT -5%, TDP1 block 2% and TDP1 cell noCPT 7%.
Screening COc1ccc(C)cc1NC(=O)CN1CCN(S(=O)(=O)c2ccc(Cl)cc2)CC1 returned CtBP-E1A inh 0, IL-1B inflam inh -8, Six1-Eya2 inh -2, TDP1 cell CPT inconclusive, TDP1 block 8% and TDP1 cell noCPT inconclusive.
`COc1ccccc1CN(CC(=O)NCc1ccc2c(c1)OCO2)C(=O)c1ccc2c(c1)OCCO2` gave CtBP-E1A inh -9, IL-1B inflam inh 0, Six1-Eya2 inh -10, TDP1 cell CPT inconclusive, TDP1 block 9% and TDP1 cell noCPT 21µM*.
Screening C=CCn1c(SCC(=O)NCC(c2ccccc2)N(C)C)nc2sc3c(c2c1=O)CCC3 (stereo not drawn) returned CtBP-E1A inh -5, IL-1B inflam inh inconclusive, Six1-Eya2 inh 2, TDP1 cell CPT -25% and TDP1 cell noCPT -27%.

From PubChem
